Bioassay records (PubChem)
This is a sample that favours compounds with a hit; in the whole collection about 0.9% have one here.
PPARg SRC3 recr – promotes SRC-3 coactivator recruitment by human PPARgamma; P37231; biochemical PPARgamma/SRC-3 coactivator recruitment assay; activation, % at 8 µM; hit rate 0.26% among 200,000; AID 731; in the data active means activation above about 23%;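 further: 0% = DMSO and 100% = reference agonist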
Target sequence (P37231 whole entry, looked up): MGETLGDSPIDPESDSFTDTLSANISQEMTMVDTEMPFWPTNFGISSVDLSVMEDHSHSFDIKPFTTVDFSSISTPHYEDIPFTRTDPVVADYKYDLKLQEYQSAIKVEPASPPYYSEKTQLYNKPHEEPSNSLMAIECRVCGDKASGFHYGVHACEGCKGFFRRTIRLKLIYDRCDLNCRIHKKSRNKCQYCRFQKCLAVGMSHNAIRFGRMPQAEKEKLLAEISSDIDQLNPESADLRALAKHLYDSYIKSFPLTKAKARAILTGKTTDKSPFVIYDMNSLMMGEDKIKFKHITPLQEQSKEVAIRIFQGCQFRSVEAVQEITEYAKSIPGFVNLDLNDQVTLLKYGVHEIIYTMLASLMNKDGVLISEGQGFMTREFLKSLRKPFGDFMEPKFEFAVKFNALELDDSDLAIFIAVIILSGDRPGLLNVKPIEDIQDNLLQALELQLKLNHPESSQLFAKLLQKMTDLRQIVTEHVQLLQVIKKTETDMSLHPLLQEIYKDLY
SRC2 TRFRET art – TR-FRET artefact, counter-screen to PPARgamma/SRC-2 agonist assay | active compounds read high | TR-FRET ratio at 8 µM | hit rate 0.4% among 200,000 | AID 1049
SRC3 TRFRET art – counter-screen for PPARgamma SRC-3 recruitment agonists: TR-FRET artefact; PPARgamma/SRC-3 format; active compounds read high; TR-FRET ratio at 8 µM; hit rate 0.39% among 99,000; AID 1048
PPARg SRC2 recr – PPARgamma-driven SRC-2 recruitment agonism; P37231; PPARgamma LBD-SRC-2 recruitment, biochemical; activation, % at 8 µM; hit rate 0.34% among 200,000; AID 1032; in the data active means activation above about 22%;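 further: 0% = vehicle and 100% = reference agonist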
SRC1 TRFRET art – counter-screen for PPARgamma SRC-1 recruitment agonists: TR-FRET artefact; hit rate 0.34% among 99,000; TR-FRET detection artefact counter-screen, emission ratio; active compounds read high; TR-FRET ratio at 8 µM; in the data active means TR-FRET ratio above about 2300
PPARg SRC-1 ag – agonists of human PPARgamma SRC-1 coactivator recruitment; P37231; PPARgamma-SRC-1 coactivator recruitment biochemical assay; activation, % at 8 µM; hit rate 0.41% among 200,000; AID 631; in the data active means activation above about 19%;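 further: 0% = DMSO and 100% = reference agonist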
The depositor's hits bear a star; / = not tested or not shown. Unless noted, no stated cut-off is given here; in the data, active means TR-FRET ratio above about 2000; inactive means the rest.

SMILES	PPARg SRC3 recr	SRC2 TRFRET art	SRC3 TRFRET art	PPARg SRC2 recr	SRC1 TRFRET art	PPARg SRC-1 ag
Fc1ccc(C2CC(c3cccs3)=NN2C(=S)Nc2ccccc2)cc1 (stereo not drawn)	4	1687	1821	14	2336*	10
Cc1nn(CCCC(=O)Nc2c(F)cc(F)cc2Br)c(C)c1[N+](=O)[O-]	0	1591	1736	8	1889	2
O=C(CSCc1cccc(Br)c1)N/N=C/c1ccc2c(c1)OCO2	-4	1495	/	2	/	-5
COc1cc2[nH]c(=S)n(NC(=O)c3ccccc3)c(=O)c2cc1OC	20	2013*	/	20	/	16
Cc1ccc(S(=O)(=O)Nc2ccc(-c3csc(-c4ccccc4)n3)cc2)cc1	6	1791	2149*	6	2042	12
O=C(CSc1nnnn1-c1ccccc1)Nc1nsc(-c2ccc(Cl)cc2)n1	7	1576	2179*	2	1911	7
O=C(NC(=S)Nc1ccccc1)c1ccc(Br)o1	5	1845	1864	8	1954	22*
COc1ccc(OC)c2c1C(=O)c1ccccc1C2=O	-1	1531	/	7	/	5
Cc1cc(C)c(S(=O)(=O)Nc2ccc3[nH]c(=O)[nH]c3c2)c(C)c1	7	1779	1529	5	1785	22*
CCOc1ccccc1NC(=S)N1CCN(c2nc(-c3ccc(F)cc3)cs2)CC1	14	2063*	2234*	11	2465*	6
CC(C)N1CCN(Cc2ccc(Oc3ncccn3)cc2)CC1CCO (stereo not drawn)	2	1545	1564	-4	2154	21*
CCCn1c(-c2ccc[nH]c2=O)nc2cc(C)c(C)cc21	0	1608	1376	4	1902	7
COC(=O)c1ccc2c(c1)NC(=O)CS2	-2	1672	1558	7	1887	2
COc1ccc2sc3ccccc3c(=O)c2c1	3	2220*	/	6	/	3
Cc1cc(SCC(=O)c2cc3ccccc3o2)nc2ccccc12	2	2575*	/	4	/	3
O=C(CSc1nc2cc(Cl)ccc2s1)c1cc2ccccc2o1	1	2199*	/	8	/	3
O=c1[nH]c(=S)[nH]c2sccc12	6	2050*	1856	8	2108	-1
O=C(Nc1ccc2ccccc2c1)c1cn(-c2ccccc2)nc1-c1cccs1	14	2107*	/	9	/	11
COC(=O)c1ccccc1NC(=O)Cc1nc(-c2ccccc2)sc1-c1ccc(C)cc1	4	1651	2243*	-6	1833	7
Cc1ccc(N2C(=O)CSC2c2cccs2)cc1 (stereo not drawn)	12	1646	/	5	/	-3
O=c1c(Cl)c(Cl)cnn1-c1ccccc1	3	1411	1630	2	1870	2
CC(/C=N/NC(=O)NC1CCCCC1)=C\c1ccccc1	2	2081*	1722	7	2009	-1
NNc1nc2c(-c3ccc(Cl)cc3)nnn2c2ccccc12	6	1573	1621	2	1516	11
O=C(Nc1cccnc1)c1cc(-c2ccc(F)cc2)on1	1	1430	1821	-5	1836	-6
CC(C)C(C)NC(=O)CSc1nc2scc(-c3ccco3)c2c(=O)n1-c1ccccc1 (stereo not drawn)	11	1609	/	2	/	6
SMILES	PPARg SRC3 recr	SRC2 TRFRET art	SRC3 TRFRET art	PPARg SRC2 recr	SRC1 TRFRET art	PPARg SRC-1 ag
Cc1ccc(-n2c(=S)[nH]c3sc4c(c3c2=O)CCC4)cc1	8	1859	2074*	12	2142	8
Cc1ccc(S(=O)(=O)N2CCCC(C(=O)N(Cc3cccs3)C3CC3)C2)cc1 (stereo not drawn)	-1	2180*	1683	0	1593	5
Cc1cc(C(=O)COC(=O)CNS(=O)(=O)c2ccc3ccccc3c2)c(C)n1-c1ccccc1	2	1766	1624	6	1884	3
CCOC(=O)NN1C(=O)c2ccccc2NC1c1ccccc1F (stereo not drawn)	2	1488	1367	0	1728	12
C=CCn1c(Cc2cccs2)nnc1SCC(=O)c1ccc(F)cc1	3	1726	/	6	/	21*
O=C(CCCn1c(=O)[nH]c2ccc(Br)cc2c1=O)NCc1ccc(Cl)cc1	-3	1480	1575	9	3045*	31*
O=C(CSc1ncnc2c1nnn2-c1ccc(F)cc1)NCc1ccco1	-4	1638	/	23*	/	3
O=C(COC(=O)c1ccccc1Nc1ccc(SC(F)F)cc1)NCc1ccco1	6	1405	/	0	/	4
CCOc1ccc(N/C=C/C(=O)c2ccc3ccccc3c2)c([N+](=O)[O-])c1	-1	1478	/	-3	/	-6
O=C(NCC(c1cccnc1)N1CCN(c2ccc(F)cc2)CC1)c1ccc(F)cc1 (stereo not drawn)	-19	1515	/	-3	/	-9
COc1ccc(-c2noc(Cc3cccs3)n2)cc1	4	1628	/	2	/	1
CCN(C(=O)C1CCN(S(=O)(=O)c2ccc3c(c2)oc(=O)n3C)CC1)c1cccc(C)c1	-6	1487	/	0	/	3
Cc1ccc(C(=O)Nc2ccc(Oc3ccc(C(=O)O)c(C(=O)O)c3)cc2)cc1C	1	1940	/	22*	/	6
CCOC(=O)Nc1cccc(NC(=O)c2ccccc2F)c1	3	1470	1632	9	2378*	9
CCn1c(C)cc(/C=C2\NC(=O)N(CC(=O)Nc3ccc(F)cc3)C2=O)c1C	5	1533	1608	13	2342*	10
O=C(CN1CCSCC1)N/N=C/c1cccc(Cl)c1	5	1704	1594	3	1791	18
c1csc(-c2cnc3ccccc3n2)c1	2	1598	1571	3	1778	6
O=C(Nc1ccc2c(c1)OCCO2)c1cc2sccc2n1Cc1ccccc1	2	1989*	/	7	/	4
Cc1ccc(-c2n[nH]c(=S)n2-c2ccccc2)cc1	18	1648	/	5	/	10
Cc1cc(C(=O)CSc2nn3c(=O)c(C(C)(C)C)nnc3s2)c(C)n1-c1ccc(F)cc1	22	2070*	/	13	/	9
COc1ccc(S(=O)(=O)c2nnn(-c3cccc(Cl)c3)c2N)cc1	-2	1641	1548	-7	1811	6
O=C(CC12CC3CC(CC(C3)C1)C2)NC(=S)NCc1ccco1	1	1550	1511	8	1875	1
NS(=O)(=O)c1ccc(O)c(N2C(=O)c3cccc4c(C(=O)c5ccccc5)ccc(c34)C2=O)c1	1	1409	1222	2	1762	0
CNc1ncnc2sc(-c3ccccc3)cc12	0	1590	1461	-5	2133	-2
C=CCn1c(=O)c2ccccc2n2c(SCc3nc(N)nc(Nc4ccccc4C)n3)nnc12	8	1648	/	5	/	22*
O=S(=O)(c1ccccc1)c1cnn2c(C(F)(F)F)cc(-c3ccccc3)nc12	0	1466	/	3	/	2
Cc1ccc(-c2[nH]c3ccccc3c2SCCNC(=O)c2cc3ccccc3oc2=O)cc1	6	1384	1709	4	1683	7
